Results as given in PubChem BioAssay.
The source made the active and inactive calls. Rule as the data show it, unless noted: active = inhibition above about 25%; inactive = the rest.

target: Nuclear receptor coactivator 1 (Homo sapiens) (UniProt Q15788); assay: NCOA1 GAL4-fusion reporter inhibition – cell-based, luminescence, quadruplicate, confirmation (AID 588820;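 active = mean inhibition above 46.68%, the untreated control wells mean plus 3 SD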;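 also: 0% = DMSO wells and 100% = gossypol 36 µM treated wells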); settings: HEK293 GAL4-SRC1 luciferase reporter, at 3.6 µM, stronger effect = higher value
Sequence (Q15788 whole entry, looked up, the tested form may be a part): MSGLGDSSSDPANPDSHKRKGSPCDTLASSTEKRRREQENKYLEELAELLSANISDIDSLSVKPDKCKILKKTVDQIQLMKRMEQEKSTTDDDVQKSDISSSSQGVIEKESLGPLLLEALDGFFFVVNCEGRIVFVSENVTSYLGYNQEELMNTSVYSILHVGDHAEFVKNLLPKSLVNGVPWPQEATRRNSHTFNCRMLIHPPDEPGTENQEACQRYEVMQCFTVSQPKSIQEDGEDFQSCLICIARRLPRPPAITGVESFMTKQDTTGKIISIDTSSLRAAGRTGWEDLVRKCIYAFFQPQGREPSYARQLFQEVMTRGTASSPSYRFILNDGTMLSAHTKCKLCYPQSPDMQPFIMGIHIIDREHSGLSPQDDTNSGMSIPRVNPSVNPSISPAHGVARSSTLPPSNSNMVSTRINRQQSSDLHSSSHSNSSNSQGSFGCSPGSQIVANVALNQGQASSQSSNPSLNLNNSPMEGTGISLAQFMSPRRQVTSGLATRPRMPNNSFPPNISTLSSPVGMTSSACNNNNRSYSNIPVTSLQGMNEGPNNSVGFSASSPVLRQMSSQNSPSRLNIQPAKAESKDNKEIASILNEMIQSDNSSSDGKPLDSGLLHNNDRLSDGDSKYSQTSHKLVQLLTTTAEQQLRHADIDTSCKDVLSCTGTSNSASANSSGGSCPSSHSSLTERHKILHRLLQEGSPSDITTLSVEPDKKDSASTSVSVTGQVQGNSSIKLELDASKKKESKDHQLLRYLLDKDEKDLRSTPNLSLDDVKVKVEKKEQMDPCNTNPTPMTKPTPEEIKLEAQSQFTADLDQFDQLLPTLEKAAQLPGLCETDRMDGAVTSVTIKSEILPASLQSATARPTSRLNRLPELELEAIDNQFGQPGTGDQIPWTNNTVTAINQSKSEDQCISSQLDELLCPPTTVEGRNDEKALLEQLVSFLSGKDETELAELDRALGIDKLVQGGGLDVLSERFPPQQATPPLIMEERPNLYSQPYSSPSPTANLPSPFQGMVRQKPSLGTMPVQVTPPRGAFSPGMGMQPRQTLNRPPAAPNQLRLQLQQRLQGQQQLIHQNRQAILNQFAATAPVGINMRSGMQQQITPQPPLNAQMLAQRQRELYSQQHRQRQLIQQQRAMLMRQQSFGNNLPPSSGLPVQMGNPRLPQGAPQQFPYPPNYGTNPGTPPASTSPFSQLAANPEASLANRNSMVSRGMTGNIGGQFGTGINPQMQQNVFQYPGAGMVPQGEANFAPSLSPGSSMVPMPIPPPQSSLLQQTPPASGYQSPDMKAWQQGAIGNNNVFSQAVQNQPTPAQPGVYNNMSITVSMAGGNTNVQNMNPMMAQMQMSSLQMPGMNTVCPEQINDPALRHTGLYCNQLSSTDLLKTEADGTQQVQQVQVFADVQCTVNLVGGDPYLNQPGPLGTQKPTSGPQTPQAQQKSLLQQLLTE

SMILES | inhibition
O=S(=O)(/C(=C\c1ccc(C(F)(F)F)cc1)c1nc2ccccc2[nH]1)c1ccccc1 | -29.1% (inactive)
O=C(N/N=C/c1cc(Br)ccc1O)c1ccncc1 | 26.4% (inactive)
CC(C)c1nc(NCCO)c(C#N)c2c1CCCC2 | 22.1% (inactive)
COC(=O)c1cc(N/C(N)=N/c2nc(C)cc(C)n2)cc(C(=O)OC)c1 | 48.2% (active)
O=C(N/N=C(\c1ccccc1)c1ccccn1)c1ccccc1Cl | 25.9% (inactive)
Fc1ccc(NC(=S)NNc2ncc(C(F)(F)F)cc2Cl)c(F)c1 | 15.9% (inactive)
CN(C)c1ccc(CNC(=O)CCNS(=O)(=O)c2cc(Br)cnc2N)cc1 | 8.5% (inactive)
CC(C)(C)OC(=O)NCCCC[C@H](NC(=O)c1nc[nH]c1C(=O)N[C@@H](CCCCNC(=O)OC(C)(C)C)C(=O)OC(C)(C)C)C(=O)OC(C)(C)C | -34.5% (inactive)
O=C(Nc1ccc(Cn2cccn2)cc1)c1ccc(COc2cccc(Br)c2)cc1 | -34.7% (inactive)
Cn1c(=N)n(CC(=O)c2ccc(Cl)c(Cl)c2)c2ccccc21 | -189% (inactive)
CC1CCN(c2nc3ccc(C(=O)O)cc3s2)CC1 | -48.3% (inactive)
COc1ccc(CNc2nn3c(-c4cccc(C(=O)N(C)C)c4)cnc3s2)cc1 | 51.7% (active)
NC(=O)c1sc2nccc(Nc3ccccc3)c2c1N | 53.8% (active)
NNC(=O)c1cnn(Cc2ccccc2)c1N | -14.9% (inactive)
N=c1c2c(-c3ccccc3)c(-c3ccccc3)n(Cc3ccco3)c2ncn1CCCO | 36.9% (inactive)
C/C(=N\NC(=O)c1nnn(-c2nonc2N)c1-c1ccccc1)c1ccccc1O | 60.8% (active)
CC(=O)Nc1ccc(SCC(=O)c2cc(C)n(-c3ccccc3)c2C)cc1 | -4.5% (inactive)
OC1c2cc(Br)ccc2N=C2CCCN21 (stereo not given) | 37% (inactive)
Cc1ccc(C2NC(=O)CCC2[N+](=O)[O-])cc1 (stereo not given) | -9.25% (inactive)
CCCOc1ccc(/C=N/Nc2ccccc2[N+](=O)[O-])c(O)c1 | -59.5% (inactive)
CNC(=O)c1ccc(NC(=O)C2CCN(c3ncnc4sc(C)c(C)c34)CC2)cc1 | 48.7% (active)
O=[N+]([O-])c1cccc2c1ccc1ncccc12 | 36% (inactive)
O=C(N/N=C/c1cc(Cl)ccc1O)c1ccc(Br)cc1 | 23.3% (inactive)
C#CCN(C[C@@H]1[C@@H](OC(=O)NCCCCCC)[C@@H](OC(=O)NCCCCCC)Cn2c(=O)ccc(=O)n21)S(=O)(=O)c1ccc(C)cc1 | 23.8% (inactive)
CCCc1c(C)nc2ccccc2c1SCCC#N | 39.6% (inactive)

test system: not listed separately; assay: repression of VP16-driven luciferase reporter – cell-based, luminescence, high throughput, counter-screen for SRC1 inhibitor project (AID 588824); settings: cell-based VP16 transactivation luciferase luminescence; at 3.6 µM; stronger effect = higher value

SMILES | inhibition
Cc1ccc(CNc2ncnc3ccc(-c4ccoc4C)cc23)o1 | 50.9% (active)
O=C(Nc1c2ccccc2nc2ccccc12)C(Cl)(Cl)Cl | 8.17% (inactive)
O=[N+]([O-])c1ccc(O)c(/C=N/Nc2ccccn2)c1 | 37.1% (active)
COc1ccc(-c2csc(NC(=O)C3CCN(c4ncnc5sc(C)c(C)c45)CC3)n2)cc1OC | 52.6% (active)
CN(C)CCCN1C(=O)c2cccc3c([N+](=O)[O-])ccc(c23)C1=O | 0.85% (inactive)
Cc1cc(C(=O)COC(=O)c2cccc(NS(C)(=O)=O)c2)c(C)n1CC1CCCO1 (stereo not given) | -54.4% (inactive)
O=C(NN=C(c1ccccc1)c1ccccn1)c1ccccc1 | 43.1% (active)
Cc1ccc(NC(=O)c2cc3ccccc3oc2=O)cc1S(=O)(=O)N(C)C | 63.7% (active)
O=c1[nH]c(=S)ccn1C1OC(CO)C(O)C1O (stereo not given) | -8.74% (inactive)
Cc1nn(Cc2ccc(Cl)cc2)c(C)c1NC(=O)c1cc(-c2ccc3c(c2)OCO3)on1 | 54.1% (active)
Cc1cccc(CNc2ncnc3ccc(-c4ccoc4)cc23)c1 | 46% (active)
CC(=O)NS(=O)(=O)c1ccc(NC(=O)/C=C/c2cn(-c3ccccc3)nc2-c2ccccc2)cc1 | -3.92% (inactive)
CCSCCc1nnc(NC(=O)Nc2cccc(C(F)(F)F)c2)s1 | 28.4% (active)
CCN(CC)CCNC(=O)c1ccc2c(c1NCCO)C(=O)c1ccccc1C2=O | -8.97% (inactive)
COc1ccc(-c2c[n+]3c(n2-c2ccccc2)CCCCC3)cc1 | 30.1% (active)
O=S(=O)(/C(=C\c1ccc(C(F)(F)F)cc1)c1nc2ccccc2[nH]1)c1ccccc1 | 42.4% (active)
O=C(N/N=C/c1cc(Br)ccc1O)c1ccncc1 | 39.9% (active)
CC(C)c1nc(NCCO)c(C#N)c2c1CCCC2 | 35.1% (active)
COC(=O)c1cc(N/C(N)=N/c2nc(C)cc(C)n2)cc(C(=O)OC)c1 | 52% (active)
O=C(N/N=C(\c1ccccc1)c1ccccn1)c1ccccc1Cl | 12.4% (inactive)

SMILES | inhibition
Fc1ccc(NC(=S)NNc2ncc(C(F)(F)F)cc2Cl)c(F)c1 | 29.1% (active)
CN(C)c1ccc(CNC(=O)CCNS(=O)(=O)c2cc(Br)cnc2N)cc1 | 20.7% (inactive)
CC(C)(C)OC(=O)NCCCC[C@H](NC(=O)c1nc[nH]c1C(=O)N[C@@H](CCCCNC(=O)OC(C)(C)C)C(=O)OC(C)(C)C)C(=O)OC(C)(C)C | -3.49% (inactive)
O=C(Nc1ccc(Cn2cccn2)cc1)c1ccc(COc2cccc(Br)c2)cc1 | 30.4% (active)
Cn1c(=N)n(CC(=O)c2ccc(Cl)c(Cl)c2)c2ccccc21 | -61.4% (inactive)
CC1CCN(c2nc3ccc(C(=O)O)cc3s2)CC1 | -1.81% (inactive)
COc1ccc(CNc2nn3c(-c4cccc(C(=O)N(C)C)c4)cnc3s2)cc1 | 33.5% (active)
NC(=O)c1sc2nccc(Nc3ccccc3)c2c1N | 39.8% (active)
NNC(=O)c1cnn(Cc2ccccc2)c1N | -5.69% (inactive)
N=c1c2c(-c3ccccc3)c(-c3ccccc3)n(Cc3ccco3)c2ncn1CCCO | 51.3% (active)
C/C(=N\NC(=O)c1nnn(-c2nonc2N)c1-c1ccccc1)c1ccccc1O | 40.6% (active)
CC(=O)Nc1ccc(SCC(=O)c2cc(C)n(-c3ccccc3)c2C)cc1 | -6.91% (inactive)
OC1c2cc(Br)ccc2N=C2CCCN21 (stereo not given) | 30.1% (active)
Cc1ccc(C2NC(=O)CCC2[N+](=O)[O-])cc1 (stereo not given) | -3.26% (inactive)
CCCOc1ccc(/C=N/Nc2ccccc2[N+](=O)[O-])c(O)c1 | -39.9% (inactive)
CNC(=O)c1ccc(NC(=O)C2CCN(c3ncnc4sc(C)c(C)c34)CC2)cc1 | 30% (active)
O=[N+]([O-])c1cccc2c1ccc1ncccc12 | 15.9% (inactive)
O=C(N/N=C/c1cc(Cl)ccc1O)c1ccc(Br)cc1 | 38.4% (active)
C#CCN(C[C@@H]1[C@@H](OC(=O)NCCCCCC)[C@@H](OC(=O)NCCCCCC)Cn2c(=O)ccc(=O)n21)S(=O)(=O)c1ccc(C)cc1 | 33.4% (active)
CCCc1c(C)nc2ccccc2c1SCCC#N | 25.5% (active)
